# This is a sample that favours compounds with a hit; in the whole collection about 3.1% have one here.
# D3 antag: D3 dopamine receptor (human) antagonism; D3R cells, DiscoveRx beta-arrestin luminescence, antagonist mode; active compounds read low; P35462; max response, negative = inhibition, %; actives 2.5% (n = 360,000); in the data active = max response below about -50%; inconclusive = no clear call, values can overlap the other calls; note: % is set by controls: 0 for no effect and ±100 for the full control effect
# Target sequence (P35462 whole entry, looked up): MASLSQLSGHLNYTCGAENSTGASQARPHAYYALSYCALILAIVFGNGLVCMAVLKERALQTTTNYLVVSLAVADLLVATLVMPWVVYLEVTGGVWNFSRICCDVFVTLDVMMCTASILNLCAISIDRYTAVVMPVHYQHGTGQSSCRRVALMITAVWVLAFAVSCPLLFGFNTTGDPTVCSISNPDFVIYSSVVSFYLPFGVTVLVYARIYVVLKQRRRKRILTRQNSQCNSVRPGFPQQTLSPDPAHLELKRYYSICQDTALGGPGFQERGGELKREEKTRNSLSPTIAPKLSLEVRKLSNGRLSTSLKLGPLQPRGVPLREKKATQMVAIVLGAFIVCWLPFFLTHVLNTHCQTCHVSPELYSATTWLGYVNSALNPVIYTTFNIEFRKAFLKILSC
#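 Cells expressing the human receptor were seeded at 1500 cells/well, incubated overnight at 37 degrees C in 5% CO2, then exposed to library compounds with dopamine controls for 90 minutes at 37 degrees C before luminescent detection.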
# uPA generation: blocks generation of uPA at the cell surface; cell surface uPA generation assay, qHTS; Potency, µM (series often up to 38.3 µM), for the others: at the top dose activity change, negative = inhibition, usual class: inhibitors; AID 540303; actives 0.31% (n = 330,000); active = well fitted inhibition curve with a large enough effect; inconclusive = small, poorly fitted or top-dose-only effect; inactive = no such curve, though single readings can be large or run the other way; tested in mouse RAW 264.7 cells; note: potency is the fitted concentration of half-maximal effect; % is set by controls: 0 for no effect and ±100 for the full control effect; nearly all actives have a fitted effect of over 55% in size
# RGS4 inhibitor: inhibitors of human regulator of G protein signaling 4 | Transcreener GDP fluorescence polarization, RGS4-accelerated GTP hydrolysis | AID 504845 | Potency, µM (series often up to 114 µM), for the others: at the top dose activity change, negative = inhibition, most hits filed as inhibitors | actives 0.039% (n = 390,000) | P49798; active = well fitted inhibition curve with a large enough effect; inconclusive = small, poorly fitted or top-dose-only effect; inactive = no such curve, though single readings can be large or run the other way; note: potency is the fitted concentration of half-maximal effect; % is set by controls: 0 for no effect and ±100 for the full control effect; nearly all actives have a fitted effect of over 75% in size
#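 MLSMR compounds (23 nl, pin-transferred) preincubated 10 min at room temperature with a 500nM (2x) first reagent, then RGS4 at 900nM (2x) plus Transcreener GDP mix added; fluorescence polarization (620/688 nm) read before and after 90 min at 30 °C.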
# D3 ag: agonists of human D3 dopamine receptor. max activation, %. P35462. actives 0.58% (n = 410,000). D3R DiscoveRx beta-arrestin cells, luminescence, 90 min; in the data active = max activation above about 30%; note: 0% is about no effect
#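 Agonist mode: compounds and dopamine controls were applied to plated cells for 90 min at 37 degrees C after an overnight attachment at 1500 cells/well. Luminescent read-out followed 30 - 60 minutes at room temperature with DiscoveRx detection reagent.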
# An asterisk follows results filed as active; ? = inconclusive; / = no result given; [ ] = remark or other dose.
SMILES,D3 antag,uPA generation,RGS4 inhibitor,D3 ag
COC(=O)c1sc2cccc(F)c2c1S(=O)(=O)N1CCN(c2ccc(C)cc2C)CC1,/,/,-13.4%,1.9
O=C(CCCc1ccccc1)NCCCN1CCOCC1,5.1,-1.1%,2.1%,-4.9
CCOc1ccccc1/C=N/NC(=O)c1cccc(S(=O)(=O)N2CCOCC2)c1,-62.8*,0.5%,-12.6%,-18.5
CC(C)c1cc(C(=O)NCc2ccc(F)cc2)c(N)s1,0.3,/,/,-1.5
O=C(c1cccc(Cl)c1)n1nc(-c2ccco2)nc1NCc1cccs1,/,/,23.0%,4.7
COC(=O)C(C)Sc1ccc2nnc(-c3ccc(F)cc3)n2n1 (configuration not stated),-21.1,/,-1.7%,-20.0
CCN(CCO)Cc1cn[nH]c1-c1ccc(C)c(C)c1,-66.3*,3.4%,-11.6%,3.3
COc1ccc(C(CNC(=O)COc2ccc(C)cc2)N2CCCCC2)cc1 (configuration not stated),/,/,31.1%,-26.7
O=C(NCCN1CCC(n2c(=O)[nH]c3ccccc32)CC1)N1c2ccccc2Sc2ccccc21,-111.4*,/,/,-13.2
CC1(C(=O)NS(=O)(=O)c2cccc(C#N)c2)CCN1C(=O)Cc1ccccc1 (configuration not stated),23.3,/,/,0.0
CCC(CO)Oc1cc(NCc2ccc(Cl)cc2Cl)c2ncn(C(C)C)c2c1 (configuration not stated),2.8,8.91µM*,35.0%,-1.3
Cc1cccc(C)c1N1CCN(C(c2cc3ccccc3o2)c2nnnn2C(C)(C)C)CC1 (configuration not stated),-20.6,/,/,0.9
CCC(C)NC(=O)CSc1nnc(-c2ccc(C)cc2)c(-c2ccc(C)cc2)n1 (configuration not stated),/,/,40.3%,-0.3
O=C(c1nc2ccccn2c1CNCC1OCCc2ccccc21)N1CCOCC1 (configuration not stated),-26.3,0.4%,5.5%,-9.9
COc1ccc2oc(=O)cc(CN3CCN(Cc4ccccc4)CC3)c2c1,-54.0*,/,-0.7%,-45.3
Cc1ccc(NC(=O)c2nc[nH]c2C(=O)NCCCCCCNC(=O)c2[nH]cnc2C(=O)Nc2ccc(C)cc2)cc1,-3.4,8.5%,-22.8%,1.2
CCSc1nc(-c2ccco2)ccc1C#N,-54.1*,1.7%,?,4.1
O=S(=O)(Nc1ccc(-c2ccc(N3CCCC3)nn2)cc1)c1cc(F)ccc1F,/,/,4.1%,-4.1
COc1cc(OC)c(Nc2nc3ccccc3nc2-n2nc(C)cc2C)cc1Cl,/,/,17.3%,-3.4
COc1ccc(-c2n[nH]c(=S)n2C2CCCCC2)cc1,-26.3,-6.2%,-32.4%,1.3
CC(C)CNc1ncnc2c1ncn2[C@H]1CN(Cc2ccc(-c3ccccc3)cc2)C[C@@H](CO)O1,12.2,/,/,10.4
COc1ccc(N(C)S(=O)(=O)c2cccc(C(=O)NCC(c3ccco3)N3CCCC3)c2)cc1 (configuration not stated),-57.2*,-7.9%,-19.7%,-26.9
CN1CCC(OC(=O)COc2ccc(C(C)(C)C)cc2)CC1,-55.7*,/,3.3%,-58.3
CN(Cc1ccccc1)S(=O)(=O)c1ccc(C(=O)Nc2nnc(C3CC3)o2)cc1,-62.8*,-5.6%,?,-6.7
CSc1cccc(CN2CCN(CCC(C)C)C(CCO)C2)c1 (configuration not stated),-50.9*,0.7%,-17.1%,-13.2
SMILES,D3 antag,uPA generation,RGS4 inhibitor,D3 ag
CCOC(=O)C1=C[C@@H](C(=O)OCC)[C@@H]2C3=C(C(=O)C2(C)C)[C@H](c2ccccc2)[C@@H]2C(=O)N(c4ccccc4)C(=O)[C@@H]2[C@@H]3C1,/,/,-4.1%,/
Nc1ncnc2c1ncn2[C@@H]1O[C@H](CNC(=O)[C@H](N)Cc2cscn2)[C@@H](O)[C@H]1O,-83.8*,3.9%,11.3%,-1.7
OC(CNC1CCCCC1)CON=C1CCSc2c(Cl)cccc21 (configuration not stated),-66.3*,/,/,-8.9
O=S(=O)(Nc1ccon1)c1ccc(F)c(F)c1,-81.0*,5.3%,-24.0%,-5.9
Brc1ccc2c(c1)C(C1=NCCN1)c1ccccc1CS2 (configuration not stated),-10.0,0.501µM*,20.0%,-3.5
COc1ccc2c(c1)c1c(c(=O)n(CCc3ccccc3)c(=O)n1Cc1cccc(C)c1)n2C,/,/,22.4%,8.4

# Screens deposited in PubChem by National Center for Advancing Translational Sciences (NCATS).
